Assay outcomes as filed in PubChem BioAssay.
Most compounds without a hit are left out; they make up all but 4.2% or so of the library.
DAX1 StAR inh = DAX1 (NR0B1) inhibition, primary screen; HEK293T StAR-luciferase reporter, SF-1/DAX-1 repression relief; 370,000 compounds, 1.1% hits; inhibition, % at 6.8 µM;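 active = inhibition above the mean over all tested compounds plus 3 SD, cut at about 3.6% in these data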;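 also: higher inhibition means more luminescence from relief of DAX-1 repression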
ssDAF12 agonist = activates DAF-12 receptor from parasite S. stercoralis; AID 652126; HEK293 ssDAF-12/GRIP1 lit1-tk-luc reporter, luminescence; % of 3 µM dafachronic acid response; 370,000 compounds, 1% hits; activation, % at 6.8 µM;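 active = activation above the mean over all tested compounds plus 3 SD, cut at about 0.9% in these data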
hcDAF-12 act = H. contortus DAF-12 activation, primary screen; HEK293 hcDAF-12 lit1-tk-luc reporter, luminescence; 0% DMSO, 100% Δ7-dafachronic acid; activation, % at 6.8 µM; 370,000 compounds, 1.4% hits; AID 652067;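 active = activation above the mean of all tested compounds plus 3 SD, cut at about 5.5% in these data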
Wnt bcat act = activators of Wnt/beta-catenin signaling; Wnt/beta-catenin reporter cell assay, activator, plate reader; activation, % at 9.35 µM; 300,000 compounds, 1.2% hits; in the data active = activation above about 30%, passing the limit was not always enough; inconclusive = no clear call, values can overlap the other calls
esBAF inh = SWI/SNF esBAF complex inhibition | mouse ES cells, Bmi1-luciferase knock-in reporter, 24 h; 100% = twice the neutral-well signal | reporter increase, % at 12.5 µM | 350,000 compounds, 2% hits | AID 602393; in the data active = activation above about 40%; inconclusive = no clear call, values can overlap the other calls;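 also: a rise in the Bmi1 reporter signal indicates esBAF inhibition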
hgDAF12 agonist = agonists of H. glycines DAF-12 nuclear receptor. HEK293 GAL4-hgDAF12 UAS-luciferase reporter, agonist luminescence; normalized to butyrate control. activation, % at 6.8 µM. 370,000 compounds, 1.8% hits. AID 687014;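 active = activation above a cutoff set at the mean of all screened compounds plus 3 SD, cut at about 10% in these data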
A number is an active result; – = inactive; ? = inconclusive; · = no result given.

SMILES | DAX1 StAR inh | ssDAF12 agonist | hcDAF-12 act | Wnt bcat act | esBAF inh | hgDAF12 agonist
COc1cccc(-c2csc(NC(C)=O)n2)c1 | – | – | – | · | 78 | 11
CCCCc1ccc(NC(=O)C2CCCO2)cc1 (stereo unspecified) | – | – | – | · | – | 11.1
COc1ccc(C(C)=O)cc1OCc1ccccc1 | – | – | – | – | – | –
CC1(C)CC(=O)c2sc(NC(=O)C(C)(C)C)nc2C1 | – | 1.5 | – | – | · | –
COc1cccc(NC(=O)Nc2ccc3c(c2)nnn3C)c1 | – | – | – | – | 48 | –
O=C(CNC(=O)c1cccs1)OCC(=O)c1ccc(Cl)cc1 | – | 12 | – | – | – | –
OC1c2cc(Br)ccc2N=C2CCCCCN21 (stereo unspecified) | – | – | – | – | 44 | –
COc1ccc(S(=O)(=O)n2c(C)nc3ccccc32)cc1C | – | – | – | – | – | 12
CCCC#Cc1cnc2c(c1)C(=O)N([C@H](C)CO)C[C@@H](C)[C@@H](CN(C)C(=O)Nc1ccc(OC)cc1)O2 | · | · | · | · | – | ·
Nc1c(Cl)ncnc1N/N=C/c1ccnc2ccccc12 | – | – | – | – | – | –
CC(=O)c1cccc(Nc2nc(-c3cccnc3)cs2)c1 | – | – | – | – | 54 | –
C[C@@H]1CN([C@H](C)CO)S(=O)(=O)c2ccc(C#CC3CC3)cc2O[C@H]1CN(C)C(=O)c1ccccn1 | · | · | · | · | – | ·
CCC(=O)N1[C@@H](CO)[C@@H](c2ccc(-c3ccccc3)cc2)[C@@H]1CNC(=O)COC | · | · | · | · | – | ·
COc1ccc(-c2ccc3nccn3c2)cc1 | – | – | – | – | 45 | –
CC(C)NC(=O)N(C)C[C@@H]1Oc2ccc(N(C)C)cc2CC(=O)N([C@@H](C)CO)C[C@H]1C | · | · | · | · | – | ·
CC1CC(C)CN(C(=O)COC(=O)c2ccc3c(c2)OCO3)C1 (stereo unspecified) | – | – | – | – | – | –
CO[C@H](C(=O)N(C)C[C@@H]1OCc2ccccc2-c2c(n(C)c3ccccc23)C(=O)N([C@@H](C)CO)C[C@@H]1C)c1ccccc1 | · | · | · | · | – | ·
CC/C(C)=N/Nc1nc(-c2cc3cccc(OC)c3oc2=O)cs1 | – | – | – | – | · | 12
COc1ccc(/C(C)=N/N2CCCCC2)c(O)c1 | – | – | – | – | – | –
O=C(Nc1cc2c(cc1Cl)OCCCO2)c1ccccc1 | – | – | – | – | 57.0 | –
O=C(c1cccc(S(=O)(=O)N2CCCCC2)c1)N1CCc2ccccc21 | – | – | 5.9 | – | · | –
N#Cc1nc(-c2ccc(Cl)cc2)oc1NCc1ccco1 | – | – | – | 38.4 | 52.4 | –
Cc1ccc(-c2cc(C(=O)N3CCOCC3)no2)cc1 | – | – | – | – | – | –
Clc1cccc(-c2ccc3ncnc(NCc4cccs4)c3c2)c1 | – | – | – | 35.4 | – | –
CCCOc1ccc(-c2cnc(N)s2)cc1 | – | – | – | – | 76 | –
SMILES | DAX1 StAR inh | ssDAF12 agonist | hcDAF-12 act | Wnt bcat act | esBAF inh | hgDAF12 agonist
Cc1ccc(F)cc1C(=O)N1CCCC(c2cc(C(=O)NCc3ccccc3)no2)C1 (stereo unspecified) | 4.0 | – | – | – | – | –
C[C@@H]1CN([C@@H](C)CO)C(=O)c2cc(-c3ccccc3F)cnc2O[C@@H]1CN(C)C(=O)NC1CCCC1 | · | · | · | · | – | ·
CCC(=O)N1[C@@H]2c3ccc(-c4ccccc4F)c(=O)n3C[C@H]1[C@H](CO)[C@H]2C(=O)NC1CCCC1 | · | · | · | · | – | ·
Cc1ccn(CC(=O)NC2CC(C)(C)Cc3c2cnn3-c2ccc(F)cc2)n1 (stereo unspecified) | – | – | – | – | 42 | –
O=S(=O)(c1cccs1)N1CCCc2cccc(O)c21 | – | – | – | 47.9 | 45.0 | –
O=C(c1ccco1)N1CCN(C(=O)c2ccc(-c3ccccc3Cl)o2)CC1 | – | – | – | – | 56.1 | –
Cc1noc(C)c1C(=O)NC(Cc1c[nH]c2ccccc12)C(=O)O (stereo unspecified) | – | 1.2 | – | – | – | –
c1cc(-c2noc(CC3CCCCC3)n2)ccn1 | – | – | – | · | – | –
Cc1ccc(S(=O)(=O)N2CCCCC2)cc1NC(=O)COC(=O)c1c(F)cccc1F | – | – | – | – | · | –
COc1ccc(NC(=S)NCCC2=CCCCC2)cc1OC | – | – | – | – | · | –
COc1cccc(NC(=O)Nc2nc(-c3ccc(OC)c(OC)c3)cs2)c1 | – | – | – | – | 43 | –
COc1ccc(-c2cn3c(C)c(C(=O)NCCN4CCOCC4)sc3n2)cc1 | – | – | – | · | 56 | –
Cc1c(-c2nc(N)nc(Nc3ccc(F)cc3)n2)oc2ccccc12 | – | – | – | – | 62 | –
CCCN(C)C[C@H]1Oc2cc(-c3cncnc3)ccc2S(=O)(=O)N([C@H](C)CO)C[C@H]1C | · | · | · | · | – | ·
CCOC(=O)c1ccc2ncc(-c3ccccc3)nc2c1 | 4.3 | – | – | – | · | –
Cc1cccc(-c2nnc(-c3ccc4ccccc4c3)o2)c1 | 3.6 | – | – | – | – | 11.6
O=C(CCNc1ccc(Cc2ccncc2)cc1)c1ccc([N+](=O)[O-])cc1 | – | 11 | – | – | · | –
CC(=O)c1c(C)[nH]c(C(=O)Nc2ccc3c(c2)OCCO3)c1C | – | – | – | · | – | 10.8
Cc1cccc(Oc2coc3cc(OC(=O)c4cncc(Br)c4)ccc3c2=O)c1 | – | – | – | – | 34.3 | –
C[C@@H]1CN([C@@H](C)CO)S(=O)(=O)c2ccc(-c3cncnc3)cc2O[C@@H]1CN(C)C(=O)c1cccc(F)c1 | · | · | · | · | – | ·
CO[C@@H]1CN(C)C(=O)c2cc(NC(=O)c3cccc(F)c3)ccc2OC[C@H](C)N(C(C)=O)C[C@@H]1C | · | · | · | · | – | ·
CC1(C)C2CCC1(C)C(OC(=O)CNc1ccccc1)C2 (stereo unspecified) | – | – | – | – | · | –
Cc1ccc(NC(=O)CS(=O)c2ccccc2N)c(C)c1 (stereo unspecified) | – | – | – | – | 50.4 | –
Cc1ccc(Nc2nc(CSc3n[nH]c(N)n3)cs2)cc1 | – | – | – | 43 | – | 12
COc1cc2c(cc1OC)CN(C(=O)c1ccncc1)CC2 | – | – | – | – | – | –
SMILES | DAX1 StAR inh | ssDAF12 agonist | hcDAF-12 act | Wnt bcat act | esBAF inh | hgDAF12 agonist
CC(=O)C(C)Oc1ccc2c3c(c(=O)oc2c1C)CCCC3 (stereo unspecified) | – | – | – | – | 57.9 | –
CC1CC(=O)Nc2ccccc2N1C(=O)Nc1ccc(F)cc1 (stereo unspecified) | – | – | – | 39 | · | –
CCOc1ccc2nc(N3CCC(C(=O)N4CCN(C5CCCCC5)CC4)CC3)sc2c1 | – | – | – | – | 65 | –
O=C(Cc1ccc([N+](=O)[O-])cc1)N1CCc2ccccc2C1 | – | – | – | – | · | –
Cc1ccc(S(=O)(=O)Nc2nc(-c3ccccc3)cs2)cc1 | – | – | – | – | – | –
COc1ccc(S(=O)(=O)Nc2cccc3c2O[C@H](CN(C)C(=O)Nc2ccc(C(F)(F)F)cc2)[C@H](C)CN([C@@H](C)CO)C3=O)cc1 | · | · | · | · | – | ·
